LmPK inh – qHTS Assay for Inhibitors of Leishmania Mexicana Pyruvate Kinase (LmPK); Q27686; purified LmPK, Kinase-Glo ATP luminescence, 1 h; Potency, µM (top dose mostly 57.5 µM), for inactives: top-dose activity change, negative = inhibition, actives largely listed as inhibitors; actives 0.37% (n = 290,000); AID 1721, 2009; active means well fitted curve in the direction sought with a large enough effect; inconclusive means small, poorly fitted or top-dose-only effect, or another doubt; inactive means no such curve, though single readings can be large; an effect the other way counts as inactive or inconclusive; further: potency means the concentration at half of the fitted maximal effect; on the % scale 0 is the no-effect control and ±100 the full control effect
Target sequence (Q27686 whole entry, looked up): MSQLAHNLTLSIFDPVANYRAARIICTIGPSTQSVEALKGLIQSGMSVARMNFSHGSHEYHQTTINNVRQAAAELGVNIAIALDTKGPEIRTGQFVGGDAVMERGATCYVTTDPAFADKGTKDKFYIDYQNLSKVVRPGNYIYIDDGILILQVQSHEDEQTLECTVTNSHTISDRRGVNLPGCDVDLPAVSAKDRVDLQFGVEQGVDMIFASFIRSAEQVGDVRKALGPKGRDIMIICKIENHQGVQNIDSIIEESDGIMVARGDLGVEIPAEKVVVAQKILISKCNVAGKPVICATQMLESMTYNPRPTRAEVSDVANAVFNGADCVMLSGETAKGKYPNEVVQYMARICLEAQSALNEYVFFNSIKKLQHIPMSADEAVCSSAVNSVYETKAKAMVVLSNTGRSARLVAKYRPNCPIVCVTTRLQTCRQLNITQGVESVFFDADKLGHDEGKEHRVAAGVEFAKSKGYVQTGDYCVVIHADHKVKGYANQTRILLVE
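ATP generated from ADP (0.1 mM) and PEP (0.5 mM) by 0.1 nM LmPK over 1 h at room temperature (pH 7.2 imidazole buffer) was detected by coupled luciferase luminescence. Values were normalized to uninhibited and no-enzyme wells.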
TbPYK inhibitor – qHTS of Trypanosoma Brucei Inhibitors | TbPYK enzyme, Kinase-Glo Plus ATP luminescence, 45 min | actives 0.12% (n = 410,000) | pyruvate kinase (Trypanosoma brucei), Q57TT1 | Potency, µM (doses to about 76.8 µM), for inactives: at the highest dose activity, negative = inhibition, most hits filed as inhibitors; active means well fitted curve in the direction sought with a large enough effect; inconclusive means small, poorly fitted or top-dose-only effect, or another doubt; inactive means no such curve, though single readings can be large; an effect the other way counts as inactive or inconclusive; further: potency means the concentration at half of the fitted maximal effect; on the % scale 0 is the no-effect control and ±100 the full control effect; nearly all actives have a fitted effect of over 50% in size
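ADP (130 uM final) triggers the TbPYK reaction after compound addition; incubation is 45 min at room temperature. Kinase-Glo Plus is then added and luminescence imaged. Normalized data are fitted to concentration-effect curves.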
Shiga inhibitor – A qHTS for Small Molecule Inhibitors of Shiga Toxin; Vero cells, Shiga toxin protein synthesis inhibition reporter; inhibition, % at 38.7 µM; actives 9.2% (n = 290,000); AID 2315, 2010; in the data active means inhibition mostly above about 28%, no sharp cut-off; inactive means mostly below about 43%; further: 0% is about no effect
NS1 inh – qHTS Assay for Inhibitors of Influenza NS1 Protein Function; Potency, µM (doses to about 46.1 µM), for the others: at the highest dose activity, positive = more growth; actives 0.4% (n = 270,000); AID 2326, 2010; further: potency means the concentration at half of the fitted maximal effect; actives are rising curves; nearly all actives have a fitted effect of over 50% in size
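A cell-based growth assay was used: compounds that relieve NS1-induced slow growth of budding yeast raise OD600. Assay medium was yeast nitrogen base with ammonium sulphate and -URA supplement, pH 6.0, with 2% galactose.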
SARS PLpro yeast – qHTS of Yeast-based Assay for SARS-CoV PLP | S. cerevisiae expressing SARS-CoV PLpro, growth rescue | Potency, µM (series often up to 32.9 µM), inactives show top-dose activity, positive = growth rescue, actives largely listed as activators | actives 0.19% (n = 330,000); further: potency means the concentration at half of the fitted maximal effect; 0% is about no effect; nearly all actives have a fitted effect of over 55% in size
CHX counter – Cycloheximide Counterscreen for Small Molecule Inhibitors of Shiga Toxin. AID 2314, 2010. actives 12% (n = 300,000). cell reporter, cycloheximide protein synthesis inhibition counterscreen. max response, %; in the data active means max response mostly above about 13%, no sharp cut-off; inactive means mostly below about 14%; further: read at 38.3 µM for the half of the compounds with a filed dose; 0% is about no effect
* marks the source's active call; other numbers are inactive results; ? = inconclusive; · = no result shown; + = active, no number; [ ] = dose if it differs, or a comment. The sample as a whole holds a higher share of hits than the screen did. Unless noted, the call rests on the fitted dose curve.

SMILES | LmPK inh | TbPYK inhibitor | Shiga inhibitor | NS1 inh | SARS PLpro yeast | CHX counter
CC(C)(C)c1ccc(C(=O)NC(=S)N2CCCCCC2)cc1 | -1.5% | 4.6% | 34.5 | -87.4% | -14.7% | 19.8*
Cc1nn(C(=O)c2ccco2)c(C)c1Br | -7.0% | 5.0% | -22.4 | 2.8% | -1.8% | -6.4
COCCNC(=O)c1csc(Nc2cccc3ccccc23)n1 | -0.7% | 0.1% | 6.1 | -23.5% | ? | 6.1
Cc1cccc(NC(=O)CCSc2nncn2C)c1 | 0.6% | -8.5% | 14.8 | 7.2% | -14.5% | -1.6
O=C(NCCN1CCOCC1)c1ccc(-c2ccccc2)cc1 | -6.3% | 1.8% | 37.9 | -3.6% | -2.8% | 24.6*
O=C(CC1N=C2c3ccccc3N=C(SCc3ccc(F)cc3)N2C1=O)NCc1ccco1 (stereo unspecified) | 0.6% | -7.2% | 30.3* | 4.0% | 6.2% | 32.7*
C[C@H]1Cc2c(COc3ccccc3)nc3c(c2CO1)CN(C(=O)c1cc(I)ccc1F)CC3 | -4.2%[11.5 µM] | · | · | · | · | ·
Cn1cc(Br)c(C(=O)Nc2sc3c(c2C(N)=O)CCCC3)n1 | -4.8% | -15.1% | 65.6* | -5.9% | -5.1% | 35.5*
CCc1ccc(NC(=O)CSc2nnc3[nH]c(=O)cc(-c4ccccc4)n23)cc1 | · | -4.9% | · | · | · | ·
CCN1C/C(=C/c2ccc(N3CCOCC3)cc2)C(=O)/C(=C/c2ccc(N3CCOCC3)cc2)C1 | -3.3% | -3.3% | 35.6* | 4.3% | 4.0% | 25.6*
CNC(=O)c1c(Br)cnn1-c1ccc(C)cc1 | -3.8% | -1.1% | 42.5* | -2.6% | -0.4% | 35.0*
CC(C)OCCCNc1nc2c(cnn2C)c(=O)[nH]1 | · | -9.1% | · | · | · | ·
O=C(Nc1cc(Cl)ccc1N1CCOCC1)c1ccncc1 | · | 1.4% | · | · | -2.6% | ·
CC(C)(C)c1ccc(C2=NC(=O)C(CC(=O)O)S2)cc1 (stereo unspecified) | -1.9% | -4.4% | 30.6 | -1.4% | 2.3% | 12.7*
Cc1ccc(-c2cc(C(F)F)nc(NCC3CCCO3)n2)cc1 (stereo unspecified) | 2.0% | -15.9% | 47.8* | -67.6% | -60.5% | 15.6*
CC1OC(OCC2OC(Oc3cc(O)c4c(c3)OC(c3ccc(O)cc3)CC4=O)C(O)C(O)C2O)C(O)C(O)C1O (stereo unspecified) | · | · | 14.2 | · | · | -7.0
CCOC(=O)c1sc(-c2ccc(OC)cc2)cc1N | -6.6% | -0.2% | 131.7* | -3.2% | -8.9% | 43.9*
CCCCNc1nc(Nc2ccc(C)c(Cl)c2)c2cnn(C)c2n1 | 8.0% | 2.2% | -2.9 | 19.8% | -3.2% | -1.5
CN(Cc1ccco1)C(=O)c1c[nH]c2ccc(S(=O)(=O)Nc3ccc4c(c3)OCCO4)cc2c1=O | 6.0% | -4.7% | -18.9 | 8.2% | 7.0% | 18.3*
CCCS(=O)(=O)NC(=O)C1(C)CCN(C(=O)c2ccc(OC)c(F)c2)C1 (stereo unspecified) | · | 0.2% | · | · | · | ·
O=C(NC1=NCCS1)c1cc(-c2ccc(-c3ccccc3)cc2)nc2ccccc12 | 1.4% | 2.0% | 28.3 | 0.2% | -75.1% | 23.7*
O=C(Nc1ccccc1Cl)c1ccc([N+](=O)[O-])o1 | -0.2% | -0.3% | 109.9* | -71.0% | ? | 60.0*
Cc1ccc(Nc2nc(NCCO)c3ccccc3n2)cc1C | -2.9% | 1.1% | · | -51.3% | -5.3% | 10.0
Cc1ccc(/C(N)=N/OC(=O)c2ccco2)cc1 | ? | -8.6% | + | -35.2% | -83.9% | 21.8*
O=C(COc1cc(Cl)c(Cl)cc1Cl)NC(=O)Nc1ccc2c(c1)OCCO2 | -11.8% | -1.0% | 145.2* | 10.5% | 14.6% | 76.0*
SMILES | LmPK inh | TbPYK inhibitor | Shiga inhibitor | NS1 inh | SARS PLpro yeast | CHX counter
CCC(=O)Nc1nnc(SCC(=O)Nc2ccc3c(c2)OCCO3)s1 | 3.9% | 11.8% | 16.3 | 27.2% | 1.2% | 7.7
CCCCNC(=O)Nc1ccc(C2SCCS2)cc1 | 4.8% | 1.9% | 86.5* | -7.9% | -1.0% | 47.0*
CN(C)CCNc1ncnc2c1ncn2[C@H]1CN(CCc2ccccc2)C[C@@H](CO)O1 | · | 0.8% | · | · | · | ·
COc1ccc(-c2cn(Cc3ccc([N+](=O)[O-])cc3)nn2)cc1 | 0.2% | 2.0% | 23.9* | -18.5% | -2.7% | 10.4
O=C(OCC(=O)N1CCN(c2ccccc2)CC1)c1ccccc1NCCO | · | 0.8% | · | · | -6.8% | ·
CCOc1cc(S(=O)(=O)NCCc2c(C)[nH]c3ccc(C)cc23)ccc1F | · | 2.8% | · | · | · | ·
Fc1ccc(C[n+]2csc3ccccc32)cc1 | 4.9% | ? | 46.5 | -28.4% | -26.6% | 12.8
CC1CCCCN1C(=O)CCc1nnc(Cc2c[nH]c3ccccc23)o1 (stereo unspecified) | 1.6% | -5.6% | 8.3 | 3.9% | -0.5% | 6.9
O=C(N/N=C/c1ccc2c(c1)OCO2)c1ccc2ccccc2n1 | 2.1% | 2.5% | 80.5 | · | -5.7% | 26.4*
CN(C)/C=N/C1=C(C#N)C(c2cccs2)c2ccc3ccccc3c2O1 (stereo unspecified) | 1.9% | 2.0% | 66.3* | 3.8% | -2.0% | 46.6*
COC(=O)c1cn[nH]c1NC(=S)Nc1ccccc1C | -1.6% | -14.7% | 92.1* | -7.8% | -1.6% | 44.7*
CCN1CCN(c2ccc(NC(=O)COc3ccc(Cl)cc3C)cc2)CC1 | · | 1.6% | · | · | 1.1% | ·
O=C(Cn1cnc2ccccc2c1=O)NCCC(=O)Nc1ccc2c(c1)OCO2 | -0.8% | 0.6% | -4.4 | · | -7.0% | -0.8
Cc1ccsc1CN(C)C(=O)c1ccc(Oc2ccccc2)cc1 | -4.6% | 3.0% | 63.3* | -36.4% | -27.6% | 18.0*
CC(=O)c1cccc(NC(=O)C2Cc3c(-c4ccc(Cl)cc4)ccnc3O2)c1 (stereo unspecified) | · | 0.9% | · | · | · | ·
O=C(NNC(=O)c1cccnc1Cl)c1ccc(F)cc1 | -4.5% | 0.5% | -3.2 | 0.3% | -5.0% | 2.5
O=C(COC(=O)c1ccc[nH]c1=O)Nc1cc(S(=O)(=O)N2CCCCC2)ccc1Cl | 0.5% | -2.8% | 11.3 | · | 2.0% | 6.6
c1ccc(-c2cnnc(N3CCCCC3)n2)cc1 | -24.0% | 3.7% | 112.3* | -56.0% | -8.8% | 32.9*
O=C(COC(=O)c1ccccc1Cl)NCCC1=CCCCC1 | -3.8% | 2.3% | 82.8* | · | -11.7% | 31.1*
COc1ccc(-c2noc(CN(C)Cc3ccccc3)n2)cc1 | 0.4% | -2.9% | 18.1 | -13.7% | 2.3% | 11.4*
CC[C@]12c3[nH]c4ccc(Cl)cc4c3CCN1C(=O)[C@@H](CC(=O)NCCC1=CCCCC1)C[C@@H]2C(=O)N1CCN(C(=O)c2ccco2)CC1 | · | 5.9% | · | · | -12.7% | ·
COc1cc(-c2nc(-c3ccccn3)no2)cc(OC)c1OC | 4.2% | -0.6% | 80.8* | -13.7% | 9.3% | 17.3*
Cc1ccc(C)c(Nc2nnc(-c3ccc(C)c(S(=O)(=O)N4CCN(C)CC4)c3)c3ccccc23)c1 | · | -0.4% | · | · | · | ·
O=C(Nc1ccc(N2CCOCC2)c(F)c1)c1ccncc1 | -3.6% | -0.4% | 60.8* | 2.4% | 0.4% | 17.9*
Nc1cccc2c1C(=O)N(C(=O)/C=C/c1cccc(Br)c1)C2=O | 6.9% | -1.1% | 42.5* | -33.9% | -2.5% | 40.1*

Screens (PubChem)
